ATXN2 expr inh = inhibitors of ATXN2 expression; HEK-293 ATXN2-luciferase reporter, luminescence, 24 h; Potency, µM (top dose mostly 57 µM), without a hit: top-dose activity change, negative = inhibition, actives largely listed as inhibitors; 360,000 compounds, 0.72% hits; further: potency means the concentration at half of the fitted maximal effect; on the % scale 0 is the no-effect control and ±100 the full control effect; nearly all actives have a fitted effect of over 55% in size
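ATXN2-luciferase reporter cells (luciferase flanked by upstream and downstream ATXN2 gene portions) were treated 24 h at 37 °C with compounds at up to 57 uM. SteadyGlo luminescence gave expression; GF-AFC fluorescence gave viability.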
S2 tox = cell viability loss in ATXN counter-screen. Potency, µM (highest dose often 56.7 µM), most hits filed as cytotoxic. S2 cells (HEK-293 line with an ATXN2-luciferase reporter) viability, CellTiter-Fluor protease fluorescence, 24 h. 400,000 compounds, 0.49% hits; further: potency means the concentration at half of the fitted maximal effect; nearly all actives have a fitted effect of over 40% in size
DRD3 agonist = agonists of human D3 dopamine receptor; AID 652048; 410,000 compounds, 0.58% hits; D3R DiscoveRx beta-arrestin cells, luminescence, 90 min; max activation, %; P35462; in the data active means max activation above about 30%; further: 0% is about no effect
Target sequence (P35462 whole entry, looked up): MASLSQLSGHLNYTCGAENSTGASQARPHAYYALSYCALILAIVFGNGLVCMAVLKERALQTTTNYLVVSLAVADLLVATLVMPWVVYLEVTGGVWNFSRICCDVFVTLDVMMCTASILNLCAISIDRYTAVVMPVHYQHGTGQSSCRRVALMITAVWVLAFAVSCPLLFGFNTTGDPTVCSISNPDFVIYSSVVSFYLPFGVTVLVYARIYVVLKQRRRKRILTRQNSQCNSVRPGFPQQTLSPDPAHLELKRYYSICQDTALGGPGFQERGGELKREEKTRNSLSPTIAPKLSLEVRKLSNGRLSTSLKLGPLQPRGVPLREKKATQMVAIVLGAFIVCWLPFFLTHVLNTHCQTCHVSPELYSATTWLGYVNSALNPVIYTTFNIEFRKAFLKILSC
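Agonist mode: compounds and dopamine controls were applied to plated cells for 90 min at 37 degrees C after an overnight attachment at 1500 cells/well. Luminescent read-out followed 30 - 60 minutes at room temperature with DiscoveRx detection reagent.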
TGFb SMAD3 inh = TGF-b pathway inhibition. Potency, µM (top dose mostly 46.1 µM), without a hit: at the top dose activity, negative = inhibition, actives largely listed as inhibitors. 410,000 compounds, 1.2% hits. HepG2 CAGA-GFP TGF-b/SMAD3 reporter, GFP fluorescence, 18 h; TGF-beta stimulated, 500 pg/mL final. AID 588855; further: potency means the concentration at half of the fitted maximal effect; on the % scale 0 is the no-effect control and ±100 the full control effect; nearly all actives have a fitted effect of over 65% in size
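Inhibition was scored as loss of TGF-beta-induced (500 pg/mL final, 18 hours, 37 degrees C) GFP in HEPG2 cells carrying a CAGA-GFP reporter, in DMEM with 1% FBS. Well GFP was summed per cell; Activity was normalised to unstimulated and stimulated DMSO wells, then concentration-response fitting.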
DRD3 antagonist = antagonists of human D3 dopamine receptor; P35462; max response, negative = inhibition, %; 360,000 compounds, 2.5% hits; D3R cells, DiscoveRx beta-arrestin luminescence, antagonist mode; stronger effect = lower value; in the data active means max response below about -50%; inconclusive means no clear call, values can overlap the other calls; further: on the % scale 0 is the no-effect control and ±100 the full control effect
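Cells expressing the human receptor were seeded at 1500 cells/well, incubated overnight at 37 degrees C in 5% CO2, then exposed to library compounds with dopamine controls for 90 minutes at 37 degrees C before luminescent detection.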
HepG2 tox = kills HepG2 cells in TGF-b inhibitor counter-screen; AID 588856; HepG2 CAGA-GFP viability, ATP luminescence, 18 h; 410,000 compounds, 0.76% hits; Potency, µM (top dose mostly 46.1 µM), without a hit: top-dose activity change, negative = cytotoxicity, actives largely listed as cytotoxic; further: potency means the concentration at half of the fitted maximal effect
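CellTiter-Glo luminescence gave cytotoxicity after 18 hours at 37 degrees C. The cells were HepG2 CAGA-GFP in 1% FBS DMEM, stimulated with 500 pg/mL TGF-beta after compound addition. %Activity was normalised to no-cell wells (complete cell-killing) and DMSO (no toxicity), and curves were fitted and classified.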
* marks the source's active call; other numbers are inactive results; i = inactive; ? = inconclusive; . = not tested or not shown. Hits are enriched below; roughly 4.7% of the tested compounds scored in any of these assays. Unless noted, the call rests on the fitted dose curve; in most records, active means well fitted curve in the direction sought with a large enough effect; inconclusive means small, poorly fitted or top-dose-only effect, or another doubt; inactive means no such curve, though single readings can be large; an effect the other way counts as inactive or inconclusive.

SMILES | ATXN2 expr inh | S2 tox | DRD3 agonist | TGFb SMAD3 inh | DRD3 antagonist | HepG2 tox
COc1cc([C@H]2c3[nH]c4ccccc4c3C[C@H]3C(=O)N4[C@@H](c5cc(OC)c(OC)c(OC)c5)c5[nH]c6ccccc6c5C[C@H]4C(=O)N23)cc(OC)c1OC | ? | 16µM* | -23 | ? | 0 | 14µM*
CN(Cc1ccccc1)C(=O)c1nc2ccccn2c1CNCCCOc1cccnc1 | . | i | -16 | -9% | -56* | 7%
COc1ccc(CCNC(=O)Cn2c(C)c3cnn(-c4ccccc4)c(=O)c3c2C)cc1OC | -5% | i | -1 | -6% | . | -4%
Cc1ccc(Sc2c(C(=O)NCc3ccccc3C)[nH]c3ccccc23)cc1 | 2% | i | 1 | 19% | . | 9%
CN(C)CCCNC(=O)C[C@H]1C[C@H](C(=O)N2CCCCC2)[C@@]2(CCc3ccccc3)c3[nH]c4cc(-c5ccco5)ccc4c3CCN2C1=O | ? | 28µM* | -15 | ? | -25 | 14µM*
COc1ccccc1NS(=O)(=O)c1cccc(C(=O)NCC(C)(C)N2CCOCC2)c1 | 3% | i | 0 | 0% | 5 | -3%
Cc1nc2c([nH]c3ccc(Br)cc32)s1 | -15% | i | 1 | -2% | -101* | -4%
CC(C)CN(CCNC(=O)c1cc(-c2cccs2)nc2ccccc12)CC(C)C | 1% | i | 0 | 2% | . | -15%
CC(C)(C)OC(=O)[C@H](Cc1ccccc1)NC(=O)c1[nH]cnc1C(=O)Nc1ccccc1F | ? | 18µM* | 3 | ? | -20 | 11µM*
O=c1n(Cc2ccc(Cl)cc2)c2ccccc2c2nc(-c3ccccc3)nn12 | . | . | -1 | -28% | . | -12%
Fc1ccc(C(c2ccc(F)cc2)N2CCNCC2)cc1 | -11% | i | . | . | . | .
COc1ccccc1CNc1nc(NCc2cccc(OC)c2OC)c2sccc2n1 | 32µM* | ? | -4 | ? | 0 | -72%
CC(=O)Nc1ccc(NC(=O)c2ccc3c(c2)CCN3S(=O)(=O)c2ccc(Cl)cc2)cc1 | -21% | i | -4 | -1% | . | -29%
O=C(CSc1ncc(S(=O)(=O)c2ccc(Br)cc2)c(=O)[nH]1)NCc1ccc(Cl)cc1 | 3% | i | -2 | 2% | . | -5%
O=C(Nc1ccc2nc(SCC(=O)N3CCCC3)sc2c1)c1ccc(Br)cc1 | . | . | -15 | -21% | . | -8%
CCN(CC)S(=O)(=O)c1ccc(NC(=O)CCc2c(C)nc3cc(-c4ccc(Cl)cc4)nn3c2C)cc1 | . | . | 1 | 0% | . | -7%
CC(C)Cn1c(-c2ccc(S(=O)(=O)N3CCCC3)cc2)csc1=Nc1ccccc1 | -24% | i | -9 | -22% | . | -5%
COc1ccc(CN2CCc3c(c(=O)n4ncc(C(=O)N5CCN(c6ccccc6OC)CC5)c4n3C)C2)cc1 | -32% | i | 7 | ? | . | -36%
CCc1noc(C)c1C(=O)N1CCOc2ccc(CN3CCN(c4ccccn4)CC3)cc2C1 | . | i | . | . | . | .
Cc1ccc(/C=C/C(=O)N2CCN(c3ncccn3)CC2)o1 | 0% | ? | -8 | 10µM* | -24 | -27%
Cc1cccc(N2CC(C)Cn3c2nc2c3c(=O)n(CC(=O)O)c(=O)n2C)c1 (configuration not stated) | 3% | i | -13 | 0% | . | -9%
Cc1ccc(C(=S)N2CCN(Cc3ccccc3)CC2)cc1 | -20% | i | -26 | ? | -71* | -8%
CC(=O)N(c1ccc(Cl)cc1)c1c[nH]c2ccccc12 | ? | i | -25 | -22% | -67* | -47%
CCCCOc1ccc(Br)cc1/C(C)=N/NC1=NCCN1 | 18µM* | . | -22 | ? | -26 | 11µM*
C/C(=N\Nc1nnc(C)c(=O)[nH]1)C(=O)O | 4% | i | -42 | 4% | -52* | 7%
SMILES | ATXN2 expr inh | S2 tox | DRD3 agonist | TGFb SMAD3 inh | DRD3 antagonist | HepG2 tox
C/C(Cn1nnc([N+](=O)[O-])n1)=N\NC(=O)c1ccc(O)cc1 | . | ? | 2 | 11µM* | -3 | -31%
C=Cc1ccc(Cn2c(C(=O)O)c(CNCc3cccs3)c3ccc(C)cc32)cc1 | ? | . | 5 | ? | . | 13µM*
O=S(=O)(c1ccccc1)c1nc(-c2ccccc2Cl)oc1NCCCN1CCOCC1 | -5% | i | -17 | 26% | -71* | -16%
CN(C)CCOc1ccc(C(=C(CCCl)c2ccccc2)c2ccccc2)cc1 | 3% | . | . | . | . | .
CC(C)c1ccc(NC(=O)CSc2nnc(-c3ccccc3)n2C)cc1 | . | . | . | 8% | . | 10%
O=C(O)c1ccc2cc(-c3ccc(O)c(C45CC6CC(CC(C6)C4)C5)c3)ccc2c1 | 1.9µM* | . | . | . | . | .
O=C(NCCN1CCOCC1)c1csc2c1CCCCC2 | 3% | ? | 16 | -9% | -52* | -2%
CC(C)CC(N)c1csc(NC(=O)Nc2ccccc2C(C)(C)C)n1 (configuration not stated) | ? | i | -6 | 14µM* | 0 | -100%
CCCOc1ccc(-c2nonc2NC(=O)COc2ccc(C)cc2)cc1OCCC | 8% | i | -7 | -1% | . | 0%
COc1ccc(Cn2cc(C(=O)c3ccc(F)cc3)c(=O)c3cc4c(cc32)OCCO4)cc1 | 2% | i | 1 | 11% | . | -5%
O=S(=O)(c1ccccc1)N1CCN(c2ccnc3cc(Cl)ccc23)CC1 | 13µM* | ? | 10 | ? | -8 | -30%
CCOc1ccc(C(=O)NCC(c2ccc(Cl)cc2)N2CCCCC2)cc1 (configuration not stated) | -29% | . | -13 | -27% | . | -30%
O=C(CSc1nc(=O)n(CCN2CCOCC2)c2c1CCC2)Nc1ccc(Cl)c(Cl)c1 | . | . | -12 | ? | . | -2%
Cc1cc(C)nc(SCC(=O)Nc2nc(-c3ccccc3)c(-c3ccccc3)o2)n1 | -2% | ? | 33* | 3% | 43 | -29%
Cc1ccc(-n2cc(C(=O)c3cc(Cl)ccc3O)cc(C#N)c2=O)cc1 | -18% | i | 3 | ? | 4 | -50%
O=C(Nc1ccc(NC(=O)c2ccc(Cl)c(S(=O)(=O)N3CCOCC3)c2)cc1)c1ccccc1 | 4% | i | 4 | -5% | -5 | 8%
Cn1cc(CN2CCCC(C(=O)c3cc(F)ccc3F)C2)c2ccccc21 (configuration not stated) | ? | ? | -22 | ? | -64* | -53%
CN(C/C=C/c1ccccc1[N+](=O)[O-])Cc1ccccc1 | . | i | 0 | -8% | -80* | -16%
COc1ccc(CCNC(=O)Cn2c(=O)cc(C(F)(F)F)c3c(C)nn(C)c32)cc1OC | 0% | i | 2 | -4% | . | -33%
Cc1ccc(OCCNCC(O)COc2ccccc2)cc1 (configuration not stated) | -23% | i | -15 | -13% | -83* | -36%
CCOc1ccccc1CN1CCN(Cc2c[nH]c3ccccc23)CC1CCO (configuration not stated) | . | ? | -3 | 11% | -6 | -32%
Cc1cc(C(=O)Nc2ncn[nH]2)ccc1[N+](=O)[O-] | 9% | i | 34* | 4% | -10 | -3%
CC(=O)OCC(=O)NCCCOc1cccc(CN2CCCCC2)c1 | 0% | i | -67 | 25% | -81* | -16%

Screening data deposited in PubChem BioAssay by National Center for Advancing Translational Sciences (NCATS).
